According to PubChem BioAssay AID1159580 (chemical genetic matrix, 2015):
Several values for one entry are separate records, joined by “and”; a condition that tells them apart may be missing. Equal values may be shown once. Hit rate of the full screen: of about 5,500 compounds, about 2,000 (36%) were called active. Inconclusive results (about 18%) are left out. Rule as the data show it: active = normalized growth mostly below about 0.91 (no sharp cut-off); inconclusive = no clear call, values can overlap the other calls; inactive = mostly above about 0.92. The list shows a part of the results.

Assay: chemical genetic growth profiling, strain panel (AID 1159580);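 also: tested at 20 µM; growth read once vehicle control cultures reached saturation at 30 °C; 1 = growth at the plate median or of vehicle wells; lower values mean less growth of the strain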
Conditions: S. cerevisiae deletion strains, growth OD

Measured: normalized growth

Nc1ncnc2c1ncn2[C@@H]1O[C@H](CO)[C@@H](O)[C@@H]1O
inactive: locus YAL013W, strain DEP1, stronger effect = lower value 1.01 | locus YAL021C, strain ccr4, stronger effect = lower value 1 | locus YAL026C, strain drs2, stronger effect = lower value 1.01 | locus YAL030W, strain snc1, stronger effect = lower value 1.01 | locus YBL061C, strain skt5, stronger effect = lower value 1.01 | locus YBR009C, strain hhf1, stronger effect = lower value 1.01 | locus YBR021W, strain FUR4, stronger effect = lower value 1 | locus YBR023C, strain chs3, stronger effect = lower value 1.01 | locus YBR171W, strain sec66, stronger effect = lower value 1.02 | locus YBR229C, strain ROT2, stronger effect = lower value 1.01 | locus YBR231C, strain swc5, stronger effect = lower value 0.997 | locus YBR279W, strain paf1, stronger effect = lower value 1.01 | locus YCL011C, strain gbp2, stronger effect = lower value 1.01 | locus YCL016C, strain dcc1, stronger effect = lower value 1 | locus YCL029C, strain bik1, stronger effect = lower value 1.05 | locus YCL061C, strain MRC1, stronger effect = lower value 1.01 | locus YCL069W, strain vba3, stronger effect = lower value 1.02 | locus YCR088W, strain abp1, stronger effect = lower value 1.01 | locus YDL005C, strain med2, stronger effect = lower value 1.02 | locus YDL035C, strain GPR1, stronger effect = lower value 1.01 | locus YDL040C, strain nat1, stronger effect = lower value 1.01 | locus YDL074C, strain BRE1, stronger effect = lower value 1.01 | locus YDL101C, strain DUN1, stronger effect = lower value 1.01 | locus YDL134C, strain PPH21, stronger effect = lower value 1.01 | locus YDL185W, strain tfp1, stronger effect = lower value 1.02 | locus YDL192W, strain arf1, stronger effect = lower value 1.03 | locus YDR001C, strain nth1, stronger effect = lower value 1.01 | locus YDR069C, strain doa4, stronger effect = lower value 1.01 | locus YDR101C, strain arx1, stronger effect = lower value 1.03 | locus YDR137W, strain rgp1, stronger effect = lower value 1.03 | locus YDR150W, strain NUM1, stronger effect = lower value 1.01 | locus YDR159W, strain sac3, stronger effect = lower value 1.01 | locus YDR162C, strain NBP2, stronger effect = lower value 1.01 | locus YDR195W, strain ref2 1.02 | locus YDR297W, strain sur2, stronger effect = lower value 1.01 | locus YDR318W, strain mcm21, stronger effect = lower value 1.04 | locus YDR334W, strain swr1, stronger effect = lower value 1.01 | locus YDR335W, strain msn5, stronger effect = lower value 1 | locus YDR388W, stronger effect = lower value 1.02 | locus YDR392W, strain spt3, stronger effect = lower value 0.986 | locus YDR502C, strain sam2, stronger effect = lower value 1.03 | locus YEL003W, strain gim4, stronger effect = lower value 1.02 | locus YEL037C, strain rad23, stronger effect = lower value 1.01 | locus YEL061C, strain CIN8 (second series), stronger effect = lower value 1.02 | locus YEL061C, strain CIN8, stronger effect = lower value 1.01 | locus YER015W, strain faa2, stronger effect = lower value 1.01 | locus YER016W, strain bim1, stronger effect = lower value 1.01 | locus YER110C, stronger effect = lower value 1.04 | locus YER111C, strain swi4, stronger effect = lower value 1.01 | locus YER155C, strain BEM2 (second series), stronger effect = lower value 1.02 | locus YER155C, strain BEM2, stronger effect = lower value 1 | locus YER167W, strain BCK2, stronger effect = lower value 1.01 | locus YFR010W, strain ubp6, stronger effect = lower value 1.02 | locus YGL078C, strain dbp3, stronger effect = lower value 1.02 | locus YGL086W, strain mad1, stronger effect = lower value 1.01 | locus YGL167C, strain pmr1, stronger effect = lower value 1.02 | locus YGL173C, strain kem1, stronger effect = lower value 1.01 | locus YGL227W, strain vid30, stronger effect = lower value 1.01 | locus YGL240W, strain doc1, stronger effect = lower value 1.02 | locus YGL248W, strain PDE1, stronger effect = lower value 1.01 | locus YGL253W, strain hxk2, stronger effect = lower value 1.02 | locus YGR078C, strain PAC10, stronger effect = lower value 1.01 | locus YGR135W, strain pre9, stronger effect = lower value 1.03 | locus YGR229C, strain SMI1, stronger effect = lower value 1.01 | locus YGR252W, strain gcn5, stronger effect = lower value 1.06 | locus YHR013C, strain ard1, stronger effect = lower value 1.03 | locus YHR027C, strain rpn1, stronger effect = lower value 1.01 | locus YHR030C, strain SLT2, stronger effect = lower value 1.01 and 0.991 | locus YHR079C, strain IRE1 (second series), stronger effect = lower value 1.02 | locus YHR079C, strain IRE1, stronger effect = lower value 0.995 | locus YHR094C, strain hxt1, stronger effect = lower value 1.02 | locus YHR129C, strain ARP1, stronger effect = lower value 1 | locus YHR142W, strain chs7, stronger effect = lower value 1.03 | locus YHR200W, strain rpn10, stronger effect = lower value 1.03 | locus YIL066C, strain RNR3, stronger effect = lower value 1.01 | locus YIL073C, strain SPO22, stronger effect = lower value 1.08 | locus YIL125W, strain kgd1, stronger effect = lower value 1.02 | locus YIR030C, strain dcg1, stronger effect = lower value 1.03 | locus YJL092W, strain hpr5, stronger effect = lower value 1.01 | locus YJL095W, strain BCK1 (second series), stronger effect = lower value 1.01 | locus YJL095W, strain BCK1, stronger effect = lower value 1.03 and 0.999 | locus YJL115W, strain asf1, stronger effect = lower value 1.01 | locus YJL129C, strain trk1, stronger effect = lower value 1.01 | locus YJL134W, strain LCB3, stronger effect = lower value 1.01 | locus YJL154C, strain vps35, stronger effect = lower value 1.02 | locus YJL164C, strain tpk1, stronger effect = lower value 1.03 | locus YJL166W, strain qcr8, stronger effect = lower value 1.01 | locus YJL168C, strain set2, stronger effect = lower value 1.03 | locus YJL187C, strain SWE1 (second series), stronger effect = lower value 1.02 | locus YJL187C, strain SWE1, stronger effect = lower value 1.01 | locus YJR043C, strain POL32, stronger effect = lower value 1.02 | locus YJR066W, strain TOR1, stronger effect = lower value 0.943
